Screening data as filed in PubChem BioAssay.
GLP1R cytotox: qHTS of GLP-1 Receptor Inverse Agonists: Cytotox Screen; HEK293 cAMP-luciferase reporter cells, luminescence, 24 h; Potency, µM (doses to about 38.3 µM), without a hit: at the top dose activity change, negative = inhibition, most hits filed as inhibitors; 410,000 compounds, 0.13% hits;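 further: loss of luciferase light is scored as toxicity; on the % scale 0 is the no-effect control and ±100 the full control effect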
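Here, cytotoxicity is scored as loss of luminescence. The MLSMR collection was tested on cells seeded in medium containing 10% Nu serum, with a 24 hr compound exposure preceded by 12 hours of culture.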
BRCA1 expr act: qHTS Assay to Identify Small Molecule Activators of BRCA1 Expression; MCF7-BRCA1-FFLuc reporter, luminescence, 48 h; response scale: scaled: vehicle 0%, 10 µM genistein 100%; Potency, µM (highest dose often 46.1 µM), inactives show at the top dose activation, usual class: activators; 380,000 compounds, 1.1% hits; further: nearly all actives have a fitted effect of over 80% in size
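Compounds are tested at multiple concentrations on MCF7 BRCA1-luciferase reporter cells seeded at 2000 per well; after 48 h, a single luminescence end-point is taken and curves fitted to the normalized data.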
GLP1R inv ag: qHTS of GLP-1 Receptor Inverse Agonists (Inhibition Mode); Glucagon-like peptide 1 receptor (Homo sapiens), P43220; HEK293 GLP-1R CRE-luciferase, luminescence, 24 h; GLP-1R form is constitutively active; Potency, µM (series often up to 38.3 µM), without a hit: at the highest dose activity change, negative = inhibition, most hits filed as inhibitors; 410,000 compounds, 1.6% hits; further: on the % scale 0 is the no-effect control and ±100 the full control effect; nearly all actives have a fitted effect of over 55% in size
Target sequence (P43220 whole entry, looked up): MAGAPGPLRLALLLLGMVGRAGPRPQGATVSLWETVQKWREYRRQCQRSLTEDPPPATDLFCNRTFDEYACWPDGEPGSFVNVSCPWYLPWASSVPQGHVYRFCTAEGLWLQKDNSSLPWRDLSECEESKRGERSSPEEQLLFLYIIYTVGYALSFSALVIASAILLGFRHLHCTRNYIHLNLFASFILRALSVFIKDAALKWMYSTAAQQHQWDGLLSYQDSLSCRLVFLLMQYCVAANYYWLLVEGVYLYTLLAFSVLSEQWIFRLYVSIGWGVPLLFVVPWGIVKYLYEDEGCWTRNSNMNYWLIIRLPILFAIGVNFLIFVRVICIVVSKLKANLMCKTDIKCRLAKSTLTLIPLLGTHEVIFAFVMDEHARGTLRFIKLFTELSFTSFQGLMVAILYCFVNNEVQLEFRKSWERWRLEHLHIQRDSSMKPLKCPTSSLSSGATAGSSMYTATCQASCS
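GLP-1R inverse agonism mode: basal reporter luminescence in engineered HEK293 cells measured after one day of compound exposure at 37 deg C, with a 12 min room-temperature detection step.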
GLP-1R agonist: qHTS of GLP-1 Receptor Agonists | Potency, µM (highest dose often 45.6 µM), for the others: at the highest dose activation, hits mostly activators | Glucagon-like peptide 1 receptor (Homo sapiens), P43220 | 380,000 compounds, 0.007% hits | HEK293 GLP-1R CRE-luciferase, luminescence, 4-6 h; cells express a hypersensitive GLP-1R form; further: % of control where 0% means no effect
The depositor's hits bear a star; ? = inconclusive; / = no result shown; [ ] = dose if it differs, or a comment. Most compounds without a hit are left out; they make up all but 2.6% or so of the library. The call rests on the fitted dose curve; in most records, active means well fitted curve in the direction sought with a large enough effect; inconclusive means small, poorly fitted or top-dose-only effect, or another doubt; inactive means no such curve, though single readings can be large; an effect the other way counts as inactive or inconclusive. Potency means the concentration at half of the fitted maximal effect.

SMILES	GLP1R cytotox	BRCA1 expr act	GLP1R inv ag	GLP-1R agonist
CCCN1CCN(c2nnc(-n3cccc3C(=O)Nc3ccccc3C(F)(F)F)s2)CC1	1%	/	3%	/
Cc1ccc(NC(=O)CN(C)CC(=O)Nc2sc3c(c2C(N)=O)CCC3)cc1	-14%	-47%	?	12%
CONC(=O)C1CCN(C(=O)OCc2ccccc2)CC1	20%	14µM*	31%	1%
CCOC(=O)N1CCC(NC(=O)c2cnn(-c3cccc(F)c3)c2-n2cccc2)CC1	3%	/	3%	/
COc1ccc(-c2nc3ccccn3c2NCc2ccc3c(c2)OCO3)cc1	-7%	7.9µM*	?	0%
Cc1cccc(NC(=S)NC(NC(=O)c2ccco2)C(Cl)(Cl)Cl)c1 (centres undefined)	?	-21%	1.1µM*	-10%
COc1cc(Cl)c(C)cc1NC(=O)CNC(C)c1ccccc1OC (centres undefined)	8%	-37%	?	15%
CN1[C@@H](Cc2ccccc2)COc2cc(N3CCSCC3)ccc2S1(=O)=O	3%	-18%	?	-2%
CN(C(=O)c1ccc(-c2ccccc2)cc1)C1CCCCC1	1%	2.8µM*	10µM*	19%
COc1ccc(NC(=O)CCCSc2nc(-c3ccco3)cc(C(F)(F)F)n2)cc1OC	-8%	-41%	11µM*	8%
Cc1ccc(S(=O)(=O)CCc2ccccn2)cc1	0%	3%	8%	-7%
Cc1ccc(NC(=O)C(Cc2ccccc2)N2Cc3ccccc3C2=O)cc1Cl (centres undefined)	-2%	/	?	/
CC(NC(=O)c1ccc(F)cc1)c1ccc2c(c1)CCCC2 (centres undefined)	1%	-25%	10µM*	1%
COc1ccc2cc(C(=O)NCCc3ccccc3)[nH]c2c1	0%	4.5µM*	6%	9%
CN(C)c1ccc(C(CNC(=O)c2cccs2)N(C)C)cc1 (centres undefined)	6%	13µM*	10%	8%
Cc1cc(/C=C2\SC(=S)N(C)C2=O)c(C)n1-c1ccc(O)cc1	9%	-80%	1.4µM*	-5%
COc1cc(/C=C/c2ccc3cccc(O)c3n2)ccc1O	43%	11µM*	?	-8%
O=C(Nc1ccccc1N1CCCC1)C1CCN(S(=O)(=O)c2ccccc2C(F)(F)F)CC1	8%	-15%	?	0%
Cc1nc2ccc(NC(=O)c3ccc(Cl)c(S(=O)(=O)N(C)c4ccccc4)c3)cc2s1	-1%	-82%	1.8µM*	7%
CN[C@H]1C[C@H]2c3[nH]c4ccc(-c5cccc(C)c5)cc4c3CCN2C[C@H]1[C@H](C)O	?	-92%	11µM*	-6%
CN(C)C(=O)CSc1nnc(CCN)o1	-25%	-6%	-6%	-3%
O=C(NC(NC(=S)Nc1ccccc1)C(Cl)(Cl)Cl)c1cccc(Cl)c1 (centres undefined)	?	-99%	7.9µM*	-15%
CCN1C(=O)[C@H]2[C@@H](c3ccc(-c4cccc(Cl)c4)c(OC)c3)N[C@@](CC(C)C)(C(=O)OC)[C@H]2C1=O	-2%	-57%	7.9µM*	-6%
Cc1c(C(=O)Nc2ccccc2F)sc2ncnc(N(C)C3CCCCC3)c12	1%	/	-13%	/
Cc1ccc(CCNC(=O)c2ccc3c(c2)N(Cc2ccc(F)cc2)CCS3)cc1	0%	/	-25%	/
SMILES	GLP1R cytotox	BRCA1 expr act	GLP1R inv ag	GLP-1R agonist
OCC1(Cc2ccccc2Cl)CCN(C/C=C/c2ccccc2)CC1	-22%	-9%	10µM*	6%
COc1ccccc1C(=O)NC1CCCCCCC1	-7%	58%	7.1µM*	16%
COCCNC(=O)c1cccc(-n2c(C)nc3cccnc32)c1	1%	/	10%	/
O=S(=O)(NCC(c1ccco1)N1CCCCC1)c1ccccc1C(F)(F)F (centres undefined)	-2%	-18%	10µM*	-9%
Cc1ccc(C(=O)NCC(c2ccco2)N2CCc3ccccc3C2)cc1C (centres undefined)	-4%	-17%	11µM*	-3%
C/C(=N\NC(=S)NCc1ccccc1)c1cccs1	3.5µM*	0%	?	19%
CCOc1ccc(NC(=O)Nc2ccccc2SC)cc1	3%	2.8µM*	?	1%
COc1ccc(S(=O)(=O)Nc2cccc(S(=O)(=O)N3CCCCCC3)c2)cc1	10%	-6%	?	-1%
